Source: PubChem
Coupling enz: inhibits coupling enzyme system, counter-screen for aldolase hits; coupling enzyme system counterscreen, AmpLite Red fluorescence; activity change, negative = inhibition, % at 58.2 µM, hits read low; actives 0.67% (n = 290,000); in the data active = activity change below about -30%; also: % is scaled to controls: 0 for no effect and ±100 for the full control effect
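Final compound at 57.5 uM, incubated 10 min at RT with coupling enzyme reagent (glyceraldehyde-3-phosphate), then 20 min with substrate and AmpLite Red detection. Fluorescence read at 525/598 nm; tests interference with the coupling assay, not aldolase inhibition.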
Giardia kill: Giardia lamblia killing; actives 0.15% (n = 340,000); activity change, % at 7.66 µM, hits read low; AID 540267; Giardia lamblia trophozoite viability; in the data active = activity change below about -80%; inconclusive = between about -30% and that limit;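 also: parasites exposed to compound for two days anaerobically before the ATP read; % is scaled to controls: 0 for no effect and ±100 for the full control effect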
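Trophozoite viability was measured as ATP-dependent luminescence, read 15-30 min after reagent addition. Before that, parasites at 100 cells/well were exposed to compounds for 48 h, anaerobically, at 37 deg C.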
gsp antagonist: gsp mutant antagonism | Potency, µM (top dose mostly 76.9 µM), without a hit: top-dose activity change, negative = inhibition, actives largely listed as inhibitors | gsp-mutant cells, cAMP HTRF, 30 min | AID 624288 | actives 0.4% (n = 340,000); calls by dose curve; cell line not stated here;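 also: intracellular cAMP measured with PDE inhibitor Ro 20-1724 present during compound exposure; potency is read from the fitted curve at half-maximal effect; % is scaled to controls: 0 for no effect and ±100 for the full control effect; nearly all actives have a fitted effect of over 65% in size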
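G418-selected cells were plated in DMEM/10% FBS for 16-24 h at 37C, then treated with compounds plus the PDE inhibitor […] (300 uM solution added) for 30 min at 37C. Intracellular cAMP was measured by HTRF after 30 min lysis at room temperature.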
RXFP1 ag: RXFP1 (human) receptor agonism; Q9HBX9; HEK293T-RXFP1 cAMP TR-FRET, 30 min; response scale: percent of porcine relaxin response, buffer zero; Potency, µM (doses to about 57.5 µM), inactives show at the highest dose activation, usual class: activators; actives 0.3% (n = 370,000); AID 2676; active = well fitted activation curve with a large enough effect; inconclusive = small, poorly fitted or top-dose-only effect; also: potency is read from the fitted curve at half-maximal effect; % is scaled to controls: 0 for no effect and ±100 for the full control effect; nearly all actives have a fitted effect of over 60% in size
Target sequence (Q9HBX9 whole entry, looked up): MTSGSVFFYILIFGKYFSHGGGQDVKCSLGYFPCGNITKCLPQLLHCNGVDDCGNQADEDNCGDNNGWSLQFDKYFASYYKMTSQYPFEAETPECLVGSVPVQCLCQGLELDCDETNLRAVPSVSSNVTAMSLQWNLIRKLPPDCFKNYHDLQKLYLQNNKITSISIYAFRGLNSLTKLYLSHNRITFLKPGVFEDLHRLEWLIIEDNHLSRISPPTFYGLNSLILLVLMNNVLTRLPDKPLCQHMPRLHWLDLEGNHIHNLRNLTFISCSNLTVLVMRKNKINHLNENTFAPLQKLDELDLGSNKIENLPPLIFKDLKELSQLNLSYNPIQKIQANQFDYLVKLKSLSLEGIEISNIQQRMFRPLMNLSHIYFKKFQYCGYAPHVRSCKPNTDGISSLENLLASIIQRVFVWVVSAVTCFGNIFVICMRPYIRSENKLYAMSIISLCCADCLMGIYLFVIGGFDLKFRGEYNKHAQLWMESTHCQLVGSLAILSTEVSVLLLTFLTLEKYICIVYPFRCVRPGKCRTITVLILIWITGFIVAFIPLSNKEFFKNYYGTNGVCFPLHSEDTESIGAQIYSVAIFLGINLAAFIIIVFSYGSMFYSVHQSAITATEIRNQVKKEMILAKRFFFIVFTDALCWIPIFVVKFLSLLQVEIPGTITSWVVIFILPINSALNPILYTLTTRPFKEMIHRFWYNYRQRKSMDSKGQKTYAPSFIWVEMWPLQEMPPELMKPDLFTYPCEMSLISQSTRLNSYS
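HEK293 cells stably expressing RXFP1, treated 30 min at 37C with compounds plus PDE4 inhibitor Ro 20174; cAMP measured by HTRF TR-FRET. Normalized to buffer and 29 nM porcine relaxin; EC50 by Hill fit.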
gsp agonist: gsp mutant agonism; AID 624287; Potency, µM (titrated, usually from 76.9 µM), inactives show at the highest dose activation (cAMP increase), actives largely listed as activators; gsp mutant cells, cAMP HTRF, 30 min; actives 0.13% (n = 340,000); active = well fitted activation curve with a large enough effect; inconclusive = small, poorly fitted or top-dose-only effect, or another doubt; inactive = no such curve, though single readings can be large or run the other way; cell line not stated here;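 also: phosphodiesterase inhibitor Ro 20-1724 added with compounds to block cAMP breakdown; potency is read from the fitted curve at half-maximal effect; nearly all actives have a fitted effect of over 60% in size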
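Cells stably selected in G418 were plated at 2000/well, grown 16-24 hr, then given compounds in DMSO with the PDE inhibitor […] (300 uM solution added) for 30 min at 37C; cAMP was read by HTRF.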
RXFP1 antag: RXFP1 (human) relaxin receptor antagonism. Q9HBX9. HEK293-RXFP1, relaxin-stimulated cAMP HTRF, 30 min; active compounds read low. activity change, negative = inhibition, % at 57.5 µM. actives 0.59% (n = 350,000). AID 1259400;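 active = activity change of -60% or lower, but not beyond a set lower limit; inconclusive = change between -60% and -40%, or beyond the set limit; inactive = change above -40%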; also: % is scaled to controls: 0 for no effect and ±100 for the full control effect
An asterisk follows results filed as active; ! = a repeat was not active; [ ] = dose if it differs, or a comment. The list is not random: actives were taken first. Their share in the collection is about 1.6%.

Screening Cc1ccc(C(C2=C(O)CC(C)(C)CC2=O)C2C(=O)CC(C)(C)CC2=O)s1 (stereo not given) returned Coupling enz 4.1, Giardia kill -10.7, gsp antagonist -19.4%, RXFP1 ag 0.0%, gsp agonist 18.8% and RXFP1 antag inconclusive.
Screening Cc1cccnc1CN1CCN(C(=O)c2cc(COc3ccc4ncccc4c3)on2)CC1 returned Coupling enz -1.3, Giardia kill 14.2, gsp antagonist 31.6µM*, RXFP1 ag 0.5%, gsp agonist 0.4%[15.4 µM] and RXFP1 antag -11.4.
Screening COc1cc(CN2CCCC(C(=O)c3ccc4c5c(cccc35)CC4)C2)cc(OC)c1O (stereo not given) returned Coupling enz -38.8*, Giardia kill 5.3, gsp antagonist -0.8%, RXFP1 ag -0.6%, gsp agonist -49.0% and RXFP1 antag 2.5.
`COc1cc(/C=C2/C(=O)N(c3ccccc3)N=C2C)ccc1OS(=O)(=O)c1ccccc1` gave Coupling enz -42.0* and RXFP1 ag 3.2%.
For O=C(CNS(=O)(=O)c1ccccc1)NCC(=O)OCc1ccc(Cl)cc1 the results were Coupling enz -2.7, Giardia kill -1.6, gsp antagonist 0.3%, RXFP1 ag 0.0%, gsp agonist 7.94µM* and RXFP1 antag 4.4.
Screening CCCCCCC1Cc2cc(OC)c(OC)cc2C(C(C(=O)OCC)C(=O)OCC)O1 (stereo not given) returned Coupling enz -1.0.
`COc1cccc(/C=N/NC(=O)Cn2cnc3c2c(=O)n(C)c(=O)n3C)c1OC` gave Coupling enz 5.2, Giardia kill 5.4, gsp antagonist 26.3%, RXFP1 ag 17.8µM*, gsp agonist 28.6%[15.4 µM] and RXFP1 antag -3.6.
`CCCn1c(=O)c2sccc2n2c(CCCC(=O)Nc3ccccc3OCC)nnc12` gave RXFP1 ag 3.4%.
For CCCCN1C(=O)C(O)(c2c(C)[nH]c3ccccc23)c2cc(Br)ccc21 (stereo not given) the results were RXFP1 ag -0.2% and RXFP1 antag -103.1*.
Screening O=[N+]([O-])c1ccc(Cl)c(S(=O)(=O)Nc2ccc(-c3ccc(N4CCCC4)nn3)cc2)c1 returned Giardia kill -3.3, gsp antagonist inconclusive, RXFP1 ag 2.1%, gsp agonist -1.4%[15.4 µM] and RXFP1 antag -4.9.
`COc1ccc(Cl)cc1NC(=O)c1c(NCc2cccnc2)sc2c1CCCC2` gave RXFP1 ag 1.8% and RXFP1 antag -22.0.
`c1cc(-c2cnn3cc(-c4ccc(OCCN5CCCCC5)cc4)cnc23)ccn1` gave Coupling enz -2.7.
For CCOC(=O)COc1cc(-n2c(=S)[nH]c3cc(OC)c(OC)cc3c2=O)c(Cl)cc1Cl the results were Coupling enz -12.0, Giardia kill -18.2, gsp antagonist 12.6µM*, RXFP1 ag 2.1%, gsp agonist -3.0%[15.4 µM] and RXFP1 antag -15.3.
For Oc1ccc(NCc2ccccc2OCc2ccccc2)cc1 the results were Coupling enz -48.4*, Giardia kill 4.8, gsp antagonist 6.6%, RXFP1 ag 3.6%, gsp agonist 0.5% and RXFP1 antag -15.5.
For Nc1ccc(C(=O)N2CC3CC(CN(Cc4ccccc4)C3)C2)cc1 the results were RXFP1 antag 7.4.
Screening Oc1cccc2c(NC(=S)Nc3ccc(OC(F)F)cc3)cccc12 returned Coupling enz -48.4*, Giardia kill -6.7, gsp antagonist -8.1%, RXFP1 ag 0.3%, gsp agonist 17.3% and RXFP1 antag 1.9.
CCSc1nnc(NC(=O)C2CCN(C(=O)c3ccco3)CC2)s1 was read as Giardia kill 7.8.
Screening CC(CNC(=O)c1cc(COc2ccc3ncccc3c2)on1)c1ccccc1 (stereo not given) returned Coupling enz -4.0, Giardia kill 10.8, gsp antagonist 31.6µM*, RXFP1 ag -1.1%, gsp agonist -1.7% and RXFP1 antag -32.4.
`O=C(NCc1ccc(Cl)cc1)c1ccc(NC(=O)N2CC3CCCN3c3ccccc32)cc1` (stereo not given) gave RXFP1 ag 3.4% and RXFP1 antag -4.0.
For COC(=O)[C@@H]1[C@@H]2C[C@H]3c4[nH]c5ccccc5c4CCN3C[C@@H]2CC[C@@H]1O the results were Coupling enz -41.2*!.
Screening COc1cccc(-c2ccc(C#N)c(SCC(=O)NCc3ccco3)n2)c1 returned Coupling enz 5.1, Giardia kill 1.4, gsp antagonist -19.8%, RXFP1 ag 35.5µM*, gsp agonist inconclusive and RXFP1 antag -4.5.
Screening O=C1CC(c2ccc(Cl)cc2)CC(=O)N1 returned RXFP1 antag -3.0.
Screening Cc1ccc(C(=O)Nc2cccc(C(F)(F)F)c2)cc1NC(=O)c1csc(-c2ccncc2)n1 returned Coupling enz 6.6, Giardia kill 2.5, gsp antagonist -20.0%, RXFP1 ag 3.6%, gsp agonist 13.3% and RXFP1 antag 9.6.
`COc1ccc(C2=NCC(CSc3nnc(-c4ccc5c(c4)OCO5)o3)S2)cc1` (stereo not given) gave Coupling enz 1.1, Giardia kill 1.5, gsp antagonist 28.2µM*, RXFP1 ag 2.2%, gsp agonist inconclusive and RXFP1 antag 14.5.
`COc1ccc(S(=O)(=O)Nc2ccccc2)cc1` gave Giardia kill 2.8, gsp antagonist -9.5%, gsp agonist -1.8%[15.4 µM] and RXFP1 antag 14.9.
For CN1[C@H](CC(=O)c2ccccc2)CCC[C@H]1C[C@H](O)c1ccccc1 the results were Coupling enz 0.9.
For O=C(COc1ccccc1/C=C1\SC(=S)NC1=O)Nc1ccc(F)cc1 the results were Giardia kill 8.5, gsp antagonist inconclusive, gsp agonist -18.6% and RXFP1 antag -69.5*.
For COc1ccc(CSc2nc3ccncc3n2Cc2nc(-c3ccc(OC)c(OC)c3)oc2C)cc1 the results were RXFP1 ag 10.8% and RXFP1 antag -5.3.
